Source: PubChem BioAssay AID1159580 (chemical genetic matrix, 2015)
Screen size: about 5,500 compounds; about 2,000 (36%) were called active. About 18% were inconclusive and are not listed. No stated cut-off is given here; in the data, active means normalized growth mostly below about 0.91 (no sharp cut-off); inconclusive means no clear call, values can overlap the other calls; inactive means mostly above about 0.92. This is one part of the list.

Assay: chemical genetic growth profiling, strain panel (AID 1159580);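 further: tested at 20 µM; growth read once vehicle control cultures reached saturation at 30 °C; 1 = growth at the plate median or of vehicle wells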
Settings: growth OD

Measured: normalized growth

CCN(CC)CCNC(=O)c1cc(Br)c(N)cc1OC
inactive: S. cerevisiae deletion strains, locus YJR043C, strain POL32, stronger effect = lower value 0.917 | S. cerevisiae deletion strains, locus YJR066W, strain TOR1, stronger effect = lower value 0.933 | S. cerevisiae deletion strains, locus YKL009W, strain mrt4, stronger effect = lower value 0.955 | S. cerevisiae deletion strains, locus YKL068W, stronger effect = lower value 0.989 | S. cerevisiae deletion strains, locus YKL085W, strain MDH1 (second series), stronger effect = lower value 0.993 | S. cerevisiae deletion strains, locus YKL085W, strain MDH1, stronger effect = lower value 0.993 | S. cerevisiae deletion strains, locus YKL160W, strain elf1, stronger effect = lower value 0.985 | S. cerevisiae deletion strains, locus YKL190W, strain CNB1, stronger effect = lower value 0.982 | S. cerevisiae deletion strains, locus YKR001C, strain vps1, stronger effect = lower value 0.984 | S. cerevisiae deletion strains, locus YKR026C, strain gcn3, stronger effect = lower value 0.971 | S. cerevisiae deletion strains, locus YKR091W, strain srl3, stronger effect = lower value 0.99 | S. cerevisiae deletion strains, locus YLL001W, strain dnm1, stronger effect = lower value 1 | S. cerevisiae deletion strains, locus YLL026W, stronger effect = lower value 0.99 | S. cerevisiae deletion strains, locus YLL041C, strain sdh2, stronger effect = lower value 0.98 | S. cerevisiae deletion strains, locus YLR027C, strain aat2, stronger effect = lower value 0.992 | S. cerevisiae deletion strains, locus YLR039C, strain RIC1, stronger effect = lower value 0.974 | S. cerevisiae deletion strains, locus YLR058C, strain SHM2, stronger effect = lower value 0.971 | S. cerevisiae deletion strains, locus YLR102C, strain apc9, stronger effect = lower value 0.991 | S. cerevisiae deletion strains, locus YLR113W, strain HOG1, stronger effect = lower value 1.01 | S. cerevisiae deletion strains, locus YLR221C, strain rsa3, stronger effect = lower value 0.992 | S. cerevisiae deletion strains, locus YLR258W, strain gsy2, stronger effect = lower value 0.991 | S. cerevisiae deletion strains, locus YLR262C, strain YPT6 (second series), stronger effect = lower value 1.02 | S. cerevisiae deletion strains, locus YLR262C, strain YPT6, stronger effect = lower value 0.958 | S. cerevisiae deletion strains, locus YLR268W, strain sec22, stronger effect = lower value 0.983 | S. cerevisiae deletion strains, locus YLR320W, strain mms22, stronger effect = lower value 1.01 | S. cerevisiae deletion strains, locus YLR330W, strain CHS5, stronger effect = lower value 1 | S. cerevisiae deletion strains, locus YLR342W, strain FKS1 (second series), stronger effect = lower value 1.08 | S. cerevisiae deletion strains, locus YLR342W, strain FKS1, stronger effect = lower value 0.991 | S. cerevisiae deletion strains, locus YLR357W, strain rsc2, stronger effect = lower value 0.974 | S. cerevisiae deletion strains, locus YLR370C, strain arc18, stronger effect = lower value 0.994 | S. cerevisiae deletion strains, locus YLR371W, strain rom2, stronger effect = lower value 0.995 | S. cerevisiae deletion strains, locus YLR384C, strain iki3, stronger effect = lower value 0.991 | S. cerevisiae deletion strains, locus YLR418C, strain cdc73, stronger effect = lower value 1.04 | S. cerevisiae deletion strains, locus YML016C, strain PPZ1, stronger effect = lower value 0.994 | S. cerevisiae deletion strains, locus YML032C, strain rad52, stronger effect = lower value 0.968 | S. cerevisiae deletion strains, locus YML120C, strain ndi1, stronger effect = lower value 0.99 | S. cerevisiae deletion strains, locus YML124C, strain tub3, stronger effect = lower value 0.98 | S. cerevisiae deletion strains, locus YMR058W, strain fet3, stronger effect = lower value 0.982 | S. cerevisiae deletion strains, locus YMR078C, strain ctf18, stronger effect = lower value 0.988 | S. cerevisiae deletion strains, locus YMR125W, strain sto1, stronger effect = lower value 0.975 | S. cerevisiae deletion strains, locus YMR129W, stronger effect = lower value 0.986 | S. cerevisiae deletion strains, locus YMR205C, strain PFK2, stronger effect = lower value 1.03 | S. cerevisiae deletion strains, locus YMR223W, strain ubp8, stronger effect = lower value 1.02 | S. cerevisiae deletion strains, locus YMR231W, strain pep5, stronger effect = lower value 1 | S. cerevisiae deletion strains, locus YMR307W, strain GAS1, stronger effect = lower value 1.07 | S. cerevisiae deletion strains, locus YNL067W, strain RPL9B, stronger effect = lower value 0.964 | S. cerevisiae deletion strains, locus YNL071W, strain lat1, stronger effect = lower value 0.987 | S. cerevisiae deletion strains, locus YNL153C, strain GIM3, stronger effect = lower value 0.961 | S. cerevisiae deletion strains, locus YNL183C, strain NPR1, stronger effect = lower value 0.956 | S. cerevisiae deletion strains, locus YNL209W, strain ssb2, stronger effect = lower value 0.988 | S. cerevisiae deletion strains, locus YNL233W, strain BNI4, stronger effect = lower value 0.957 | S. cerevisiae deletion strains, locus YNL248C, strain rpa49, stronger effect = lower value 0.969 | S. cerevisiae deletion strains, locus YNL250W, strain rad50, stronger effect = lower value 0.986 | S. cerevisiae deletion strains, locus YNL271C, strain bni1, stronger effect = lower value 0.988 | S. cerevisiae deletion strains, locus YNL298W, strain CLA4, stronger effect = lower value 0.985 | S. cerevisiae deletion strains, locus YNL307C, strain MCK1, stronger effect = lower value 0.981 | S. cerevisiae deletion strains, locus YNL322C, strain KRE1 (second series), stronger effect = lower value 0.987 | S. cerevisiae deletion strains, locus YNR049C, strain mso1, stronger effect = lower value 0.969 | S. cerevisiae deletion strains, locus YNR052C, strain pop2, stronger effect = lower value 0.992 | S. cerevisiae deletion strains, locus YOL006C, strain TOP1, stronger effect = lower value 0.879 | S. cerevisiae deletion strains, locus YOL012C, strain htz1 1.14 | S. cerevisiae deletion strains, locus YOL147C, strain pex11, stronger effect = lower value 0.989 | S. cerevisiae deletion strains, locus YOR001W, strain rrp6, stronger effect = lower value 0.966 | S. cerevisiae deletion strains, locus YOR061W, strain CKA2, stronger effect = lower value 0.97 | S. cerevisiae deletion strains, locus YOR069W, strain VPS5, stronger effect = lower value 0.992 | S. cerevisiae deletion strains, locus YOR070C, strain gyp1, stronger effect = lower value 0.996 | S. cerevisiae deletion strains, locus YOR080W, strain dia2, stronger effect = lower value 0.975 | S. cerevisiae deletion strains, locus YOR083W, strain WHI5, stronger effect = lower value 0.978 | S. cerevisiae deletion strains, locus YOR106W, strain vam3, stronger effect = lower value 0.992 | S. cerevisiae deletion strains, locus YOR136W, strain idh2, stronger effect = lower value 0.977 | S. cerevisiae deletion strains, locus YOR144C, strain elg1, stronger effect = lower value 0.998 | S. cerevisiae deletion strains, locus YOR184W, strain ser1, stronger effect = lower value 0.987 | S. cerevisiae deletion strains, locus YOR231W, strain MKK1, stronger effect = lower value 0.96 | S. cerevisiae deletion strains, locus YOR265W, strain rbl2, stronger effect = lower value 0.996 | S. cerevisiae deletion strains, locus YOR270C, strain vph1, stronger effect = lower value 1.01 | S. cerevisiae deletion strains, locus YOR290C, strain snf2, stronger effect = lower value 0.956 | S. cerevisiae deletion strains, locus YOR316C, strain cot1, stronger effect = lower value 0.975 | S. cerevisiae deletion strains, locus YPL051W, strain arl3, stronger effect = lower value 0.981 | S. cerevisiae deletion strains, locus YPL078C, strain atp4, stronger effect = lower value 0.975 | S. cerevisiae deletion strains, locus YPL106C, strain sse1, stronger effect = lower value 0.965 | S. cerevisiae deletion strains, locus YPL240C, strain hsp82, stronger effect = lower value 0.98 | S. cerevisiae deletion strains, locus YPL256C, strain CLN2, stronger effect = lower value 0.963 | S. cerevisiae deletion strains, locus YPR119W, strain clb2, stronger effect = lower value 0.99 | S. cerevisiae deletion strains, locus YPR141C, strain kar3, stronger effect = lower value 0.99 | S. cerevisiae deletion strains, locus YPR163C, strain tif3, stronger effect = lower value 0.998 | S. cerevisiae deletion strains, locus YPR167C, strain met16, stronger effect = lower value 0.991 | S. cerevisiae deletion strains, strain wtn01, stronger effect = lower value 1.03 | S. cerevisiae strains, strain wild type, stronger effect = lower value 0.987
